Laboratory results from PubChem BioAssay AID1159580 (chemical genetic matrix, 2015).
In all, about 5,500 compounds went through this assay and about 2,000 (36%) were called active. Not shown: some 18% with an inconclusive outcome. No stated cut-off is given here; in the data, active means normalized growth mostly below about 0.91 (no sharp cut-off); inconclusive means no clear call, values can overlap the other calls; inactive means mostly above about 0.92. The list shows a part of the results.

Assay: chemical genetic growth profiling, strain panel (AID 1159580);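 further: tested at 20 µM; growth read once vehicle control cultures reached saturation at 30 °C; 1 = growth at the plate median or of vehicle wells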
Conditions: growth OD

Measured: normalized growth

O=C(O)CNCP(=O)(O)O
inactive: S. cerevisiae deletion strains, locus YJR075W, strain HOC1, stronger effect = lower value 1.01 | S. cerevisiae deletion strains, locus YKL009W, strain mrt4, stronger effect = lower value 1.04 | S. cerevisiae deletion strains, locus YKL068W, stronger effect = lower value 1.01 | S. cerevisiae deletion strains, locus YKL085W, strain MDH1 (second series), stronger effect = lower value 1 | S. cerevisiae deletion strains, locus YKL085W, strain MDH1, stronger effect = lower value 1 | S. cerevisiae deletion strains, locus YKL160W, strain elf1, stronger effect = lower value 1.02 | S. cerevisiae deletion strains, locus YKL190W, strain CNB1, stronger effect = lower value 1.01 | S. cerevisiae deletion strains, locus YKR001C, strain vps1, stronger effect = lower value 1.02 | S. cerevisiae deletion strains, locus YKR026C, strain gcn3, stronger effect = lower value 1.02 | S. cerevisiae deletion strains, locus YKR091W, strain srl3, stronger effect = lower value 1.01 | S. cerevisiae deletion strains, locus YLL001W, strain dnm1, stronger effect = lower value 1.02 | S. cerevisiae deletion strains, locus YLL026W, stronger effect = lower value 1.01 | S. cerevisiae deletion strains, locus YLL041C, strain sdh2, stronger effect = lower value 1.01 | S. cerevisiae deletion strains, locus YLR027C, strain aat2, stronger effect = lower value 1.01 | S. cerevisiae deletion strains, locus YLR039C, strain RIC1, stronger effect = lower value 1.03 | S. cerevisiae deletion strains, locus YLR058C, strain SHM2, stronger effect = lower value 1.01 | S. cerevisiae deletion strains, locus YLR102C, strain apc9, stronger effect = lower value 1.01 | S. cerevisiae deletion strains, locus YLR113W, strain HOG1, stronger effect = lower value 1.02 | S. cerevisiae deletion strains, locus YLR221C, strain rsa3, stronger effect = lower value 1.01 | S. cerevisiae deletion strains, locus YLR258W, strain gsy2, stronger effect = lower value 1.02 | S. cerevisiae deletion strains, locus YLR262C, strain YPT6 (second series), stronger effect = lower value 1.03 | S. cerevisiae deletion strains, locus YLR262C, strain YPT6, stronger effect = lower value 1.03 | S. cerevisiae deletion strains, locus YLR268W, strain sec22, stronger effect = lower value 1 | S. cerevisiae deletion strains, locus YLR320W, strain mms22, stronger effect = lower value 1.03 | S. cerevisiae deletion strains, locus YLR330W, strain CHS5, stronger effect = lower value 1.01 | S. cerevisiae deletion strains, locus YLR342W, strain FKS1 (second series), stronger effect = lower value 1.03 | S. cerevisiae deletion strains, locus YLR342W, strain FKS1, stronger effect = lower value 1.03 | S. cerevisiae deletion strains, locus YLR357W, strain rsc2, stronger effect = lower value 1.03 | S. cerevisiae deletion strains, locus YLR370C, strain arc18, stronger effect = lower value 1 | S. cerevisiae deletion strains, locus YLR371W, strain rom2, stronger effect = lower value 1.01 | S. cerevisiae deletion strains, locus YLR384C, strain iki3, stronger effect = lower value 0.993 | S. cerevisiae deletion strains, locus YLR418C, strain cdc73, stronger effect = lower value 1.02 | S. cerevisiae deletion strains, locus YML016C, strain PPZ1, stronger effect = lower value 1 | S. cerevisiae deletion strains, locus YML032C, strain rad52, stronger effect = lower value 1.01 | S. cerevisiae deletion strains, locus YML120C, strain ndi1, stronger effect = lower value 1.02 | S. cerevisiae deletion strains, locus YML124C, strain tub3, stronger effect = lower value 1.01 | S. cerevisiae deletion strains, locus YMR058W, strain fet3, stronger effect = lower value 1.02 | S. cerevisiae deletion strains, locus YMR078C, strain ctf18, stronger effect = lower value 1.01 | S. cerevisiae deletion strains, locus YMR125W, strain sto1, stronger effect = lower value 1.02 | S. cerevisiae deletion strains, locus YMR129W, stronger effect = lower value 1.01 | S. cerevisiae deletion strains, locus YMR205C, strain PFK2, stronger effect = lower value 1.05 | S. cerevisiae deletion strains, locus YMR223W, strain ubp8, stronger effect = lower value 1.01 | S. cerevisiae deletion strains, locus YMR231W, strain pep5, stronger effect = lower value 1 | S. cerevisiae deletion strains, locus YMR263W, strain SAP30, stronger effect = lower value 1.01 | S. cerevisiae deletion strains, locus YMR307W, strain GAS1, stronger effect = lower value 0.975 | S. cerevisiae deletion strains, locus YNL067W, strain RPL9B, stronger effect = lower value 1.02 | S. cerevisiae deletion strains, locus YNL071W, strain lat1, stronger effect = lower value 1.02 | S. cerevisiae deletion strains, locus YNL128W, strain TEP1, stronger effect = lower value 1 | S. cerevisiae deletion strains, locus YNL153C, strain GIM3, stronger effect = lower value 1 | S. cerevisiae deletion strains, locus YNL183C, strain NPR1, stronger effect = lower value 0.917 | S. cerevisiae deletion strains, locus YNL209W, strain ssb2, stronger effect = lower value 1.03 | S. cerevisiae deletion strains, locus YNL233W, strain BNI4, stronger effect = lower value 1.02 | S. cerevisiae deletion strains, locus YNL248C, strain rpa49, stronger effect = lower value 1.01 | S. cerevisiae deletion strains, locus YNL250W, strain rad50, stronger effect = lower value 1 | S. cerevisiae deletion strains, locus YNL271C, strain bni1, stronger effect = lower value 1.01 | S. cerevisiae deletion strains, locus YNL298W, strain CLA4, stronger effect = lower value 1.02 | S. cerevisiae deletion strains, locus YNL307C, strain MCK1, stronger effect = lower value 1.02 | S. cerevisiae deletion strains, locus YNL322C, strain KRE1 (second series), stronger effect = lower value 1.02 | S. cerevisiae deletion strains, locus YNL322C, strain KRE1, stronger effect = lower value 1 | S. cerevisiae deletion strains, locus YNR049C, strain mso1, stronger effect = lower value 1.02 | S. cerevisiae deletion strains, locus YNR052C, strain pop2, stronger effect = lower value 1.01 | S. cerevisiae deletion strains, locus YOL006C, strain TOP1, stronger effect = lower value 1.05 | S. cerevisiae deletion strains, locus YOL012C, strain htz1 0.788 | S. cerevisiae deletion strains, locus YOL147C, strain pex11, stronger effect = lower value 1.01 | S. cerevisiae deletion strains, locus YOR001W, strain rrp6, stronger effect = lower value 1.01 | S. cerevisiae deletion strains, locus YOR061W, strain CKA2, stronger effect = lower value 1 | S. cerevisiae deletion strains, locus YOR069W, strain VPS5, stronger effect = lower value 1.01 | S. cerevisiae deletion strains, locus YOR070C, strain gyp1, stronger effect = lower value 1.02 | S. cerevisiae deletion strains, locus YOR080W, strain dia2, stronger effect = lower value 1.01 | S. cerevisiae deletion strains, locus YOR083W, strain WHI5, stronger effect = lower value 1.01 | S. cerevisiae deletion strains, locus YOR106W, strain vam3, stronger effect = lower value 1.02 | S. cerevisiae deletion strains, locus YOR136W, strain idh2, stronger effect = lower value 1.02 | S. cerevisiae deletion strains, locus YOR144C, strain elg1, stronger effect = lower value 1.02 | S. cerevisiae deletion strains, locus YOR184W, strain ser1, stronger effect = lower value 1.02 | S. cerevisiae deletion strains, locus YOR231W, strain MKK1, stronger effect = lower value 0.977 | S. cerevisiae deletion strains, locus YOR265W, strain rbl2, stronger effect = lower value 1.01 | S. cerevisiae deletion strains, locus YOR270C, strain vph1, stronger effect = lower value 1.03 | S. cerevisiae deletion strains, locus YOR290C, strain snf2, stronger effect = lower value 1.02 | S. cerevisiae deletion strains, locus YOR316C, strain cot1, stronger effect = lower value 1.01 | S. cerevisiae deletion strains, locus YPL051W, strain arl3, stronger effect = lower value 1.02 | S. cerevisiae deletion strains, locus YPL055C, strain LGE1, stronger effect = lower value 0.987 | S. cerevisiae deletion strains, locus YPL078C, strain atp4, stronger effect = lower value 1.02 | S. cerevisiae deletion strains, locus YPL106C, strain sse1, stronger effect = lower value 1.02 | S. cerevisiae deletion strains, locus YPL240C, strain hsp82, stronger effect = lower value 1.02 | S. cerevisiae deletion strains, locus YPL241C, strain CIN2, stronger effect = lower value 0.999 | S. cerevisiae deletion strains, locus YPL256C, strain CLN2, stronger effect = lower value 0.962 | S. cerevisiae deletion strains, locus YPR119W, strain clb2, stronger effect = lower value 1.01 | S. cerevisiae deletion strains, locus YPR141C, strain kar3, stronger effect = lower value 1.02 | S. cerevisiae deletion strains, locus YPR163C, strain tif3, stronger effect = lower value 1.01 | S. cerevisiae deletion strains, locus YPR167C, strain met16, stronger effect = lower value 1.02 | S. cerevisiae deletion strains, strain wtn01, stronger effect = lower value 1.01 | S. cerevisiae strains, strain wild type, stronger effect = lower value 0.997
